These results are taken from PubChem BioAssay.

Calls of active or inactive are those of the source.

Test [1] relates to PRMT1 (protein arginine N-methyltransferase 1). Put plainly: PRMT1 binders on small-molecule microarrays, primary screen, biochemical, small-molecule microarray, 635 nm fluorescence (AID 1088).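 Also: binding of Prmt1 protein to compounds spotted on small-molecule microarray slides.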 The note with it: small-molecule microarray binding, higher = more signal.
Test [2] is described as follows: yeast growth modulation, basal conditions, primary screen, YJM789 clinical isolate, OD600, 24 h (AID 1089).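 Also: growth of clinical yeast isolate S. cerevisiae YJM 789 seeded 1000 cells per well; test concentration not given here.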 The following applies: S. cerevisiae YJM789 growth, higher = more signal, called active from +8 up or from −8 down.
Test [3] is described as follows: fission yeast growth modulation, primary screen, strain 972, OD600, 24 h, no modulator (AID 1090).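 Also: basal condition with compound alone and no growth modifier present; test concentration not given here.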 The following applies: S. pombe 972 growth, higher = more signal, called active from +8 up or from −8 down.
Test [4] is described as follows: S. cerevisiae growth modulation with rapamycin, primary screen, strain BY4716, OD600, 96 h (AID 1091). Also: test concentration not given here. The note with it: higher = more signal, called active from +8 up or from −8 down.
Test [5] addresses Torsin-1A-interacting protein 2 (Homo sapiens) (UniProt Q8NFQ8). Briefly: LULL1 binders on small-molecule microarray, primary screen, cell lysate, human LULL1 lysate, 635/667 nm fluorescence (AID 1092).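 Also: probe is lysate of COS7 cells overexpressing human LULL1; score merges per-feature 667 nm fluorescence with signal-to-noise.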 The note with it: hLULL1 lysate binding, 635 nm fluorescence, higher = more signal.
Test [6] in a line: E. coli growth modulation, two-sided OD650, primary screen, E. coli filamentation project, strain DRC41, 24 h (AID 1093).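 Also: MC1000 strain lacking acrAB efflux and sulA so SOS filamentation is blocked; test concentration not given here.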 The following applies: OD650, 24 h, higher = more signal, called active from +8 up or from −8 down.
Test [7] in a line: small-molecule microarray binders of probe aLefty2, primary screen, biochemical, biotinylated probe, 635/667 nm fluorescence (AID 1094).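 Also: score merges spot fluorescence near 667 nm with spot signal-to-noise ratio.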 The following applies: higher = more signal.
The subject of test [8] is Noggin (protein binding on small-molecule microarray). Put plainly: Noggin binders on small-molecule microarray, primary screen, biochemical, 635/667 nm fluorescence (AID 1095).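 Also: score merges 667 nm feature fluorescence with signal to noise over triplicate slides.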 The note with it: 635 nm fluorescence, higher = more signal.
The target in test [9] is Neurogenic locus notch homolog protein 3 (Homo sapiens) (UniProt Q9UM47). Briefly: NOTCH3 binders on small-molecule microarray, primary screen, biochemical, 635/667 nm fluorescence (AID 1096). The following applies: NOTCH3 binding, 635 nm fluorescence, higher = more signal.
Neurogenic locus notch homolog protein 3 (Homo sapiens), sequence (Q9UM47 whole entry, looked up): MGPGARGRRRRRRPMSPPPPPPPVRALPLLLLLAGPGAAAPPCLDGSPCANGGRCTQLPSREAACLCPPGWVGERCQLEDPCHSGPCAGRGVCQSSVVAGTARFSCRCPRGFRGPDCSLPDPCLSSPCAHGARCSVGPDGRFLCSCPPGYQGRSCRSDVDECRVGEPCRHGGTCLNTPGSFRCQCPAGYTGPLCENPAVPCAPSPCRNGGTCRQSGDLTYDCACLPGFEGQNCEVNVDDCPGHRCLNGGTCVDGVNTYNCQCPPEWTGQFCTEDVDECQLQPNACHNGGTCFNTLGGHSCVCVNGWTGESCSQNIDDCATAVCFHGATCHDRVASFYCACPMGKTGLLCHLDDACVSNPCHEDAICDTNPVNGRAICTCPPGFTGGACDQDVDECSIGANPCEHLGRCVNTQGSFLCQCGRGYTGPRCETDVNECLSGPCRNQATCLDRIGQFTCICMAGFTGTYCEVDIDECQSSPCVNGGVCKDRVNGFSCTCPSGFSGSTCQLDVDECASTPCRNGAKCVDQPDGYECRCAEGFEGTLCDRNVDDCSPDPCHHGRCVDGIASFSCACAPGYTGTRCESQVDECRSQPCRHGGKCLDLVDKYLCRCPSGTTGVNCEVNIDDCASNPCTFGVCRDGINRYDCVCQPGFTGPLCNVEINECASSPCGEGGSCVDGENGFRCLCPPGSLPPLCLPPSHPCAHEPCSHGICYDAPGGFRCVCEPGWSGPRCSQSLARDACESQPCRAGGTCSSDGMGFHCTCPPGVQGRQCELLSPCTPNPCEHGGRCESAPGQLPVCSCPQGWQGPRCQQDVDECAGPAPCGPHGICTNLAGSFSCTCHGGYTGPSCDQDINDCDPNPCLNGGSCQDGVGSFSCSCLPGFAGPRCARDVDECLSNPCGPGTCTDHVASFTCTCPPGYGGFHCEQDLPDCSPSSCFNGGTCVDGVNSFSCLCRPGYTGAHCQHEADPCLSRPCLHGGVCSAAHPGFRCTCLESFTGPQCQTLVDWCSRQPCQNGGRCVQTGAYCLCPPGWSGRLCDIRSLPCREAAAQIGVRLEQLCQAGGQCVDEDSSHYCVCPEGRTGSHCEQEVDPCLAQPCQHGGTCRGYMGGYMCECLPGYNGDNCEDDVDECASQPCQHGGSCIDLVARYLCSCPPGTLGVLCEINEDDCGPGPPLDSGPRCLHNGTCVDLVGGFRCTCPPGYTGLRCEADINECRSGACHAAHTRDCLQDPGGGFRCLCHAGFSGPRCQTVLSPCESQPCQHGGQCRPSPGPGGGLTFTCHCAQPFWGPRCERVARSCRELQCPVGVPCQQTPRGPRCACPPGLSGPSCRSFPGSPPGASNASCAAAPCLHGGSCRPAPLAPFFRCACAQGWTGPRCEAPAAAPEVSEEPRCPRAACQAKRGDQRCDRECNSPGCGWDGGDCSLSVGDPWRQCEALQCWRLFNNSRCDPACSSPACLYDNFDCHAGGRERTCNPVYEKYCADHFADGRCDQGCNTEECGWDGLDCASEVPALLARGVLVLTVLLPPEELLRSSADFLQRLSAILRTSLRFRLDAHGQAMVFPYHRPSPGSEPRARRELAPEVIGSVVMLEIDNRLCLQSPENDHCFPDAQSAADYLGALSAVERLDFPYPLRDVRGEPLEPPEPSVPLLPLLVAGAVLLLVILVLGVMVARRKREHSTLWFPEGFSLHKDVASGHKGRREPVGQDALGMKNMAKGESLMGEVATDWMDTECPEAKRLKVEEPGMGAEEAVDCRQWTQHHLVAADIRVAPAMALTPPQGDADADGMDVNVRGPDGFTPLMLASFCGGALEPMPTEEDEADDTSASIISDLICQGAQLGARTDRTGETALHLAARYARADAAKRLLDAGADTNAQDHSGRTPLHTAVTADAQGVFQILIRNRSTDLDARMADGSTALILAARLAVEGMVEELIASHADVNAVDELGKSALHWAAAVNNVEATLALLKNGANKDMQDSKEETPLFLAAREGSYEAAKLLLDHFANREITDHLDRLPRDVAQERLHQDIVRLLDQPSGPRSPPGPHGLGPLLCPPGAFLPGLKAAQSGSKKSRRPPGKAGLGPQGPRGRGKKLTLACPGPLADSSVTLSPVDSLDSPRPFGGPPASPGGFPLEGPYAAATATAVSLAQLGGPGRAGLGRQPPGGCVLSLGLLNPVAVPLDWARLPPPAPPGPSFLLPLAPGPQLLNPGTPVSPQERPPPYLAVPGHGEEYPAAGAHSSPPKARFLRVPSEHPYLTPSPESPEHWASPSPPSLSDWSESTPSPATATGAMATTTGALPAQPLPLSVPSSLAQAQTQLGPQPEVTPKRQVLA
Test [10] can be described thus: small-molecule microarray binders of probe aEGFR, primary screen, biochemical, biotinylated probe, 635/667 nm fluorescence (AID 1097).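 Also: probe is a biotinylated anti-EGFR antibody binding compounds printed on slides; score combines fluorescence near 667 nm and signal to noise of each spot.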 The following applies: higher = more signal.
For test [11], the system named is Plasmodium falciparum Sir2 (PF13_0152, Sir2A). Briefly: pfSir2 binders on small-molecule microarrays, primary screen, biochemical, small-molecule microarray, 635 nm fluorescence (AID 1098).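 Also: score merges spot fluorescence intensity with its signal-to-noise ratio.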 The following applies: small-molecule microarray binding, fluorescence 635 nm; higher = more signal.
The nature of test [12]: small-molecule microarray binders of probe aDKK1, primary screen, biochemical, biotinylated probe, 635/667 nm fluorescence (AID 1099).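 Also: score merges 667nm spot fluorescence with signal to noise across triplicate slides; reference of the scale not given here.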 The following applies: higher = more signal.
The nature of test [13]: small-molecule microarray binders of probe aCHRDL2, primary screen, biochemical, biotinylated probe, 635/667 nm fluorescence (AID 1100). The following applies: higher = more signal.
Test [14] can be described thus: splicing luciferase reporter signal modulators, primary screen, spliceosome inhibition project, cell-based, HEK293, splice +/- reporter (AID 1101).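 Also: HEK293 cells carrying a splicing-competent luciferase reporter gene; test concentration not given here.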 The following applies: luminescence, 24 h, higher = more signal, called active from +8 up or from −8 down.
In test [15] the target is Fibroblast growth factor 10 (Homo sapiens) (UniProt O15520). Put plainly: FGF10 binders on small-molecule microarrays, primary screen, biochemical, small-molecule microarray, 635 nm fluorescence (AID 1102). The following applies: FGF10 binding, fluorescence 635 nm, higher = more signal.
Fibroblast growth factor 10 (Homo sapiens), sequence (O15520 whole entry, looked up): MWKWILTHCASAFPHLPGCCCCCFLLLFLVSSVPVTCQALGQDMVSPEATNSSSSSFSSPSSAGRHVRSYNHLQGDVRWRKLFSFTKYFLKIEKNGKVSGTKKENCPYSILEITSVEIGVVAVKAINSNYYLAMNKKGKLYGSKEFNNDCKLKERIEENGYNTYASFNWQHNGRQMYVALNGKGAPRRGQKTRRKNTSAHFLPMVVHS
The subject of test [16] is glycogen synthase kinase-3 (GSK3A per assay name; protocol says GSK3B). Briefly: GSK3 binders on small-molecule microarrays, primary screen, biochemical, small-molecule microarray, 635 nm fluorescence, GSK3A (AID 1103). Also: the record names both GSK3A and GSK3B. The following applies: small-molecule microarray binding, fluorescence 635 nm; higher = more signal.
The target in test [17] is Epidermal growth factor receptor (Homo sapiens) (UniProt P00533). Put plainly: EGFR binders on small-molecule microarrays, primary screen, biochemical, small-molecule microarray, 635 nm fluorescence (AID 1104).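 Also: score merges 667 nm emission intensity with spot signal to noise over triplicate slides.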 The note with it: EGFR binding, higher = more signal.
Epidermal growth factor receptor (Homo sapiens), sequence (P00533 whole entry, looked up): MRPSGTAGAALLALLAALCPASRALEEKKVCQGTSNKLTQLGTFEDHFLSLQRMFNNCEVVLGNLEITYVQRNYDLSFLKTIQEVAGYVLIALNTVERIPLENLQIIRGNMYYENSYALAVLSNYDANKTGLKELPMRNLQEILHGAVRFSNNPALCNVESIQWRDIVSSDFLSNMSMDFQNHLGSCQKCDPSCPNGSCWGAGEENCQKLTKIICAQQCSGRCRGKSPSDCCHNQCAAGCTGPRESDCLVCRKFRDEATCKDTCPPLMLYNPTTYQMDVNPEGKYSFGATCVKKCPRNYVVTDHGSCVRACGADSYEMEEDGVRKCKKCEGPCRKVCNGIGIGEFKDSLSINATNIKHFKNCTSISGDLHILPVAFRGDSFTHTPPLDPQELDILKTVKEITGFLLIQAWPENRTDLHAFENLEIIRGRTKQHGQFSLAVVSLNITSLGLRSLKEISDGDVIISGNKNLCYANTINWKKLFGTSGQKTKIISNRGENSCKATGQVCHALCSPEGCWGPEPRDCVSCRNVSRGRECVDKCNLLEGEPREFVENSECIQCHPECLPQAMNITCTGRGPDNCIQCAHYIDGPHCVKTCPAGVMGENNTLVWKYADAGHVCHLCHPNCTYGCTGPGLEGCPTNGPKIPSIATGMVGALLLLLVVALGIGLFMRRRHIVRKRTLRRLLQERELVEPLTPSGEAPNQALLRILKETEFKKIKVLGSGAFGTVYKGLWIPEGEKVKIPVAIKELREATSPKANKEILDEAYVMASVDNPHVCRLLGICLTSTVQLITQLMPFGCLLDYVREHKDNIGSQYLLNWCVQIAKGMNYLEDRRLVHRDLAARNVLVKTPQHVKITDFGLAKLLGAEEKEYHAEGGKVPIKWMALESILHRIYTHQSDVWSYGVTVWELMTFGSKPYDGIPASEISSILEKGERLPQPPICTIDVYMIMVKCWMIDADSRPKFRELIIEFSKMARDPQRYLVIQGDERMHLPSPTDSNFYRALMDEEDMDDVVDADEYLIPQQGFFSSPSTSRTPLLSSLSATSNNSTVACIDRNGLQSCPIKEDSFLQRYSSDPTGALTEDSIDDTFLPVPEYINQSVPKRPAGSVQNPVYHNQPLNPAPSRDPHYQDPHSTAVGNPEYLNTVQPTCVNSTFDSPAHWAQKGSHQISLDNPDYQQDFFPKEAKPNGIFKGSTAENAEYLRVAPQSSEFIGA
Test [18] has as its target Follistatin-related protein 3 (Homo sapiens) (UniProt O95633). Briefly: FSTL3 binders on small-molecule microarrays, primary screen, biochemical, small-molecule microarray, 635 nm fluorescence (AID 1105).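 Also: score merges emission near 667 nm and signal to noise per printed spot across three slides.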 The following applies: FSTL3 binding, higher = more signal.
The target of test [19] is Dickkopf-related protein 1 (Homo sapiens) (UniProt O94907). Briefly: DKK1 binders on small-molecule microarrays, primary screen, biochemical, small-molecule microarray, 635 nm fluorescence scan (AID 1106).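 Also: score merges emission near 667 nm with signal to noise over three replicate slides.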 The note with it: DKK1 binding, higher = more signal.
Dickkopf-related protein 1 (Homo sapiens), sequence (O94907 whole entry, looked up): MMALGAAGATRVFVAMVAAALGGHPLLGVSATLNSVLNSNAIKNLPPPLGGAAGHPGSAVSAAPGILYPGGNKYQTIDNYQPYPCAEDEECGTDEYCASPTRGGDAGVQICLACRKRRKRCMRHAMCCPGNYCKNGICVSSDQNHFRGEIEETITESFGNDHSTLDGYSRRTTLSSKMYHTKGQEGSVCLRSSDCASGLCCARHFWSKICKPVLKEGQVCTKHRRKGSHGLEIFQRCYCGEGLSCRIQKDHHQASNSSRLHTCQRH
Test [20] has as its system Inhibin beta A chain (activin A). Briefly: INHBA (activin A) binders on microarrays, primary screen, biochemical, small-molecule microarray, 635 nm fluorescence scan (AID 1107).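 Also: mouse activin A protein probed at 4.33 µg/mL on printed slides; score merges bound-protein fluorescence near 667 nm with spot signal-to-noise.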 The note with it: small-molecule microarray binding, higher = more signal.

Torsin-1A-interacting protein 2 (Homo sapiens), sequence (Q8NFQ8 whole entry, looked up): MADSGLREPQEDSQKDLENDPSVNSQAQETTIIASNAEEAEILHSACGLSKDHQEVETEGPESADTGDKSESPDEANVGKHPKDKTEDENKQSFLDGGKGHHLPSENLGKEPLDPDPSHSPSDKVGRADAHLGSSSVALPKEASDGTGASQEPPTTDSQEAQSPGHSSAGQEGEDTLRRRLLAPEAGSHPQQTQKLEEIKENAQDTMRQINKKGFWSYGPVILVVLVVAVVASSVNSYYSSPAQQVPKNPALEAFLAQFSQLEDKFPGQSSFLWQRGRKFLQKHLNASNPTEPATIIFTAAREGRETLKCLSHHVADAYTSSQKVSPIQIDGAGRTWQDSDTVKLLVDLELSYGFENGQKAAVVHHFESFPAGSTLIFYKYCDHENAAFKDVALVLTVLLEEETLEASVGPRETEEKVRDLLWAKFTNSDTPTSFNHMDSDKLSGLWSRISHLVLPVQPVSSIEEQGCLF
Follistatin-related protein 3 (Homo sapiens), sequence (O95633 whole entry, looked up): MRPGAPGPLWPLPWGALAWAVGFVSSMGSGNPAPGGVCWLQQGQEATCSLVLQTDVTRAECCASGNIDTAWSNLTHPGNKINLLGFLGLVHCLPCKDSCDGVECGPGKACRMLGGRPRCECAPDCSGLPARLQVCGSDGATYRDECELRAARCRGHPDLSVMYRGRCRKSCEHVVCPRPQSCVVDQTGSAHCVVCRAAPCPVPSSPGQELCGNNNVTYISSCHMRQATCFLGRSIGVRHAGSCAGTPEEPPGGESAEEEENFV

`COCCOC(=O)N1C(=O)[C@@]2(c3cc(C#CC4(O)CCCCCC4)ccc31)[C@H](C(N)=O)[C@H]1C(=O)O[C@H](c3ccccc3)[C@H](c3ccccc3)N1[C@@H]2c1ccc(O)cc1`: the composite z-score in test [1] is 1.55; in test [5] it was 2.41; in [7], -0.0009; in [8], 1.53; in test [9], 1.12; in [10], -0.0418. Besides, the composite z-score in test [11] is 1.16; in test [12], -0.116; in [13] it was -0.0074; in [15] it was 1.09; in [16] it was 1.01; in [17], 0.406. The composite z-score in [18] was found to be 1.28; in test [19], 0.489; in test [20], 0.496. Further, the z-score in [2] is 0.121 (inactive); in test [3] it was 0.182 (inactive); in [4], 0.523 (inactive); in [6], -0.426 (inactive); in [14] it was -0.538 (inactive).

Regarding `COC(=O)[C@@]1(Cc2ccc(F)cc2)[C@H]2c3cc(C(=O)N4CCCC4)n(CCF)c3C[C@H]2CN1C(=O)c1ccccc1`, the composite z-score in test [1] is -0.195; in test [5], 3.13; in [7], 1.49; in test [8] it was -0.258; in test [9], 1.13; in test [10] it was 0.879. The composite z-score in [11] was 1.62; in test [12], 1.98; in test [13], 1.02; in test [15], 0.876; in [16], 0.306; in test [17], -0.0069. In addition, the composite z-score amounted to 0.418 in test [18], 0.555 in [19] and 1.03 in test [20]. Also, the z-score in test [2] is -0.496 (inactive); in test [3], -0.202 (inactive); in test [4] it was -0.0254 (inactive); in test [6] it was 0.164 (inactive); in [14], -1.72 (inactive).

Take `CCOC(=O)C[C@H]1[C@H](OC(=O)c2ccc(C(=O)c3ccccc3)cc2)[C@@H](NC(=O)c2ccc3ccccc3c2)c2cc(OCCCO)ccc2N1C(=O)c1ccccc1`: the composite z-score is 1.56 in test [1]; 2.54 in test [5]; 0.0773 in test [7]; 0.354 in [8]; 1.09 in test [9]; 0.116 in test [10]. Further, the composite z-score in test [11] came to 0.422; in test [12], 0.489; in test [13], 0.17; in [15] it was 0.734; in test [16], 0.993; in test [17], 0.0993. Moreover, the composite z-score was determined as 0.786 in test [18], 0.105 in test [19] and 0.007 in test [20]. For the same compound, the z-score was -0.79 (inactive) in [2]; -0.681 (inactive) in test [3]; -0.278 (inactive) in test [4]; -0.551 (inactive) in test [6]; -0.072 (inactive) in test [14].

Consider `COC(=O)C1(Cc2ccccc2)C=C2C(=C(C(C)C)C(=O)C2C)CN1` (stereo not given), for which the composite z-score in test [1] is -1.15; in test [5], 2.41; in test [7] it was 0.469; in test [8] it was -1.79; in test [9] it was -1.05; in test [10], 0.156. Also, the composite z-score in test [11] is -1.21; in test [12], 1.34; in test [13] it was 1.36; in test [15], -0.713; in [16] it was -1.51; in test [17], -0.449. The composite z-score in [18] was -0.482; in test [19] it was -1.41; in [20] it was 1.35. For the same compound, the z-score in test [2] was 0.557 (inactive); in [3] it was -0.315 (inactive); in test [4], 0.471 (inactive); in test [6] it was -1.53 (inactive); in test [14] it was 1.62 (inactive).

As to `CC=CC(O)C1C=CC2C(=O)N(C)C(=O)C2N1Nc1ccc([N+](=O)[O-])cc1[N+](=O)[O-]` (stereo not given), the composite z-score in [1] is 0.0758; in test [5], 3.57; in test [7], -0.0478; in [8], -0.448; in [9] it was -0.44; in test [10] it was -0.342. Further, the composite z-score was 1.1 in test [11]; 0.121 in test [12]; 0.636 in test [13]; -0.49 in test [15]; -1.06 in test [16]; -0.898 in [17]. In addition, the composite z-score in test [18] is -0.79; in [19] it was -0.232; in [20], 1.11. Besides, the z-score in [2] is 0.837 (inactive); in test [3], 0.325 (inactive); in test [4], 1.67 (inactive); in test [6] it was -1.06 (inactive); in test [14] it was 0.607 (inactive).
